# High-throughput results (PubChem)
# NPC1 promoter act: NPC1 promoter activation | Huh7 NPC1 promoter luciferase reporter, 24 h | Potency, µM (doses to about 9.22 µM), without a hit: at the highest dose activation, actives largely listed as activators | 320,000 tested, 2.4% active; further: % of control where 0% means no effect; nearly all actives have a fitted effect of over 60% in size
#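 NPC1 promoter–luciferase Huh7 cells; 24 h compound; luminescence.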
# ELG1 repair inh: inhibitors of ELG1-dependent DNA repair in HEK293T cells; HEK293T ELG1-luciferase reporter, luminescence, 16 h; DNA damage induced by 5-fluorouridine; Potency, µM (doses to about 46.1 µM), without a hit: at the highest dose activity change, negative = inhibition, actives largely listed as inhibitors; 330,000 tested, 2.3% active; AID 504467; further: on the % scale 0 is the no-effect control and ±100 the full control effect; nearly all actives have a fitted effect of over 55% in size
#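 In this reporter screen, reduction of luminescence relative to DMSO vehicle indicated activity. Compounds and 5-fluorouridine were added together to 2,000 cells per well, incubated for 16 hr at 37 °C, then developed with ONE-Glo.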
# SMN2 splice up: increases expression of the SMN2 splice variant. HEK293 SMN2-luciferase splicing reporter, luminescence, 30-36 h. Potency, µM (titrated, usually from 46.1 µM), without a hit: top-dose activity change, positive = activation, usual class: activators. 210,000 tested, 2.8% active. AID 1458; further: % of control where 0% means no effect; nearly all actives have a fitted effect of over 55% in size
#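 qHTS luciferase splicing reporter: luminescence rises when SMN2 exon 7 is included in transfected HEK293 cells. Compound exposure lasted 30-36 h at 37C, with 4.5 mM final sodium butyrate as control, followed by a ONE-Glo read.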
# Rab9 prom act: activates the Rab9 promoter. 320,000 tested, 2.8% active. Potency, µM (top dose mostly 9.22 µM), for the others: at the top dose activation, negative = inhibition, usual class: activators. AID 485297. Huh7 Rab9 promoter-luciferase reporter, luminescence, 24 h; further: % of control where 0% means no effect; nearly all actives have a fitted effect of over 60% in size
#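 Huh7 cells stably carrying Rab9 promoter–luciferase reporter, plated 1500 cells/well, compound added after 2 h and incubated 24 h at 37 °C; luciferase luminescence then read after 10 min with detection reagent.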
# FLuc counter: firefly luciferase modulation, counter-screen for miR-21 project. 360,000 tested, 6.9% active. purified FLuc, Km substrates, luminescence inhibition. Potency, µM (titrated, usually from 57.5 µM), for the others: top-dose activity change, negative = inhibition, actives largely listed as inhibitors;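 further: plate controls were vehicle for no effect and reference inhibitor for full effect; nearly all actives have a fitted effect of over 55% in size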
# Target sequence (P08659 whole entry, looked up): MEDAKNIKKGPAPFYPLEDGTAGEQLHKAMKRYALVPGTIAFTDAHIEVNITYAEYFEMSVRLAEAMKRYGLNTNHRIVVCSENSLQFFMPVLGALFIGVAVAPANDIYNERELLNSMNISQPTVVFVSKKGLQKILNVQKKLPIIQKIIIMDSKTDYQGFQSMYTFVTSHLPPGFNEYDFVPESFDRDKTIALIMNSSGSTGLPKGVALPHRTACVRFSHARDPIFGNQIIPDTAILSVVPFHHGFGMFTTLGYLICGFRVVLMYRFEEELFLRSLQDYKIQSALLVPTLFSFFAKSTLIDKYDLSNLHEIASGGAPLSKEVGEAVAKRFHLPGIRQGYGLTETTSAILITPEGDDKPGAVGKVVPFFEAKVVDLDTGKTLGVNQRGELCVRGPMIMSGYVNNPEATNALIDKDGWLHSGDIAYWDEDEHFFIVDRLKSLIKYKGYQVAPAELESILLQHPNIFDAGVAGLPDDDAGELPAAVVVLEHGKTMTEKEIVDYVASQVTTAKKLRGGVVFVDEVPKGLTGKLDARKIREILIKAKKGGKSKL
#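 Biochemical qHTS of compounds, final roughly 60 µM downward over six points, against 10 nM purified firefly luciferase using Km concentrations of substrates (10 uM D-luciferin, 10 uM ATP) in Tris acetate pH 7.5 buffer; luminescence output.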
# ELG1 genotoxic: induces genotoxicity in HEK293T cells with luciferase-tagged ELG1. HEK293T ELG1-luciferase reporter, luminescence, 16 h. Potency, µM (titrated, usually from 46 µM), inactives show top-dose activity change, positive = activation, most hits filed as activators. 330,000 tested, 1.3% active; further: % of control where 0% means no effect; nearly all actives have a fitted effect of over 60% in size
#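 HEK293T cells expressing luciferase-tagged ELG1 were treated with compound or DMSO for 16 hr at 37°C. Luciferase activity was then read after 30 min with ONE-Glo at room temperature; rising signal flags genetic stress.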
# * hit, by the source's call; ? = inconclusive; . = no result shown; [ ] = remark or other dose. Sampled rows, rich in hits. Any-hit rate of the full collection: about 9.4%. The call rests on the fitted dose curve; in most records, active means well fitted curve in the direction sought with a large enough effect; inconclusive means small, poorly fitted or top-dose-only effect, or another doubt; inactive means no such curve, though single readings can be large; an effect the other way counts as inactive or inconclusive. Potency means the concentration at half of the fitted maximal effect.
SMILES,NPC1 promoter act,ELG1 repair inh,SMN2 splice up,Rab9 prom act,FLuc counter,ELG1 genotoxic
c1ccc(-c2nnc(-c3c[nH]c4ccccc34)nc2-c2ccccc2)cc1,-4%,23µM*,-30%,-5%,-1%,-4%
COc1cccc(/C=C2\Oc3cc(OC(=O)N4CCOCC4)ccc3C2=O)c1,20%,0%,.,22%,6µM*,5%
Cc1ccc2nc(-c3ccccc3N)[nH]c2c1,1.1µM*,?,7.1µM*,0.5µM*,0.76µM*,1.2µM*
O=C1c2oc3ccccc3c(=O)c2C(c2cccnc2)N1CCCN1CCOCC1 (configuration not stated),-2%,16%,-3%,9%,-1%,0%
CC1CN(S(=O)(=O)c2ccc(C(=O)Nc3nnc(-c4ccccn4)o3)cc2)CC(C)O1 (configuration not stated),1%,-8%,-19%,6%,-13%,0%
CC1CCCC(NC(=O)Cn2cc(Br)ccc2=O)C1C (configuration not stated),.,20%,.,.,.,1%
C[C@@]12CC[C@@H]3[C@@H](CC[C@H]4C[C@@H](O)CC[C@]43C)[C@H]1CC[C@@H]2c1cc(C(F)(F)F)n[nH]1,.,.,-8%[9.22 µM],.,.,.
CC1=CC(C)C(/C=N/N=C(N)N)C(C)C1 (configuration not stated),-3%,5.8µM*,.,-16%,0%,-10%
Cc1ccc(-c2cc3nccc(-c4cc([N+](=O)[O-])ccc4O)n3n2)cc1,.,.,-13%,.,?,.
O=C(CCN1C(=O)/C(=C/c2ccc(Cl)cc2)SC1=S)Nc1cccc(C(=O)O)c1,2%,1%,.,-3%,15µM*,-4%
CC(C)(C)c1ccc(C(=O)N2CC(=O)Nc3ccc(F)cc3C2c2ccc(F)cc2)cc1 (configuration not stated),.,.,-22%,.,-6%,.
Cc1cc(=O)[nH]c2nnc(SCC(N)=O)n12,.,.,.,.,0%,.
O=C(Nc1ccccc1O)c1ccc(NS(=O)(=O)c2cccc3cccnc23)cc1,3%,?,.,?,?,16µM*
CC(=O)N1CCc2cc(S(=O)(=O)NC(Cc3ccccc3)C(=O)Nc3cccc(C)c3)ccc21 (configuration not stated),.,.,-36%,.,-14%,.
COc1cccc2[nH]c3ccccc3c(=O)c12,3%,26%,.,6%,17µM*,0%
CCOC(=O)C1CCCN(c2cc(C)nc3cc(-c4ccc(Cl)cc4)nn23)C1 (configuration not stated),-5%,26µM*,?,2%,-27%,-4%
CCN(C(=O)COC(=O)c1c(C)nn(-c2ccccc2)c1C)C1CCS(=O)(=O)C1 (configuration not stated),20%,?,.,?,-19%,16%
COc1ccc(C(=O)OCc2c(-c3ccccc3)ncc3ccccc23)cc1,.,?,.,.,.,0%
CCCOc1ccc(-c2nc(-c3ccc(N)cc3)cs2)cc1,24%,6%,.,?,7.6µM*,5%
COc1ccc(/C(N)=N/OC(=O)Cc2cccs2)cc1,?,?,?,3.2µM*,12µM*,?
COc1ccc(C(C)=O)cc1CSc1nnc(Nc2ccccc2)s1,-9%,15µM*,-79%,-14%,-2%,-7%
O=C(Nc1cccc(F)c1)C1CCN(c2nc3ccccc3[nH]2)CC1,.,.,.,.,4%,.
CCOC(=O)c1ccc(NC(=O)c2cn(-c3ccccc3)nc2-c2ccc(Br)cc2)cc1,.,.,-5%,.,4%,.
CC(C)[C@H](CO)Nc1nc(Nc2ccc(Cl)c(C(=O)O)c2)c2ncn(C(C)C)c2n1,-6%,6%,.,1%,?,2%
C=CCSC1=N/C(=C\c2ccc(C(=O)O)cc2)C(=O)S1,0%,7%,17%,0%,11µM*,1%
SMILES,NPC1 promoter act,ELG1 repair inh,SMN2 splice up,Rab9 prom act,FLuc counter,ELG1 genotoxic
Cc1ccc(-n2[nH]c(C)c(/C=N/NC(=O)c3ccc(O)cc3O)c2=O)cc1,23%,-1%,.,4%,0.43µM*,?
Cc1nc(S/C(=C/c2ccc(OCc3ccc(C(=O)O)cc3)cc2)C(=O)O)n[nH]1,6%,19%,-31%,-4%,27µM*,0%
CCOCCn1cnc2sc(C(=O)Nc3ccccc3C(=O)OC)c(C)c2c1=O,.,.,.,.,-4%,.
O=C(CSc1nnc(CNC(=O)c2ccccc2)n1-c1cccc(Cl)c1)Nc1ccccc1F,.,.,18%,.,1%,.
COc1ccc(Nc2nc3ccc(OC)cc3s2)cc1,?,?,13µM*,2.2µM*,11µM*,?
Cc1nn(-c2ccccc2)c(C)c1NC(=O)COc1ccc(Br)cc1Cl,-5%,23µM*,.,-13%,2%,-7%
CC(C)(C)c1ccc(C(=O)NC2(C(F)(F)F)C(=O)Nc3c2c(=O)[nH]c(=O)n3-c2ccccc2)cc1 (configuration not stated),.,.,7%,.,?,.
CCOC(=O)c1ccc(NC(=O)CN(C)S(=O)(=O)c2ccc(Br)s2)cc1,1%,26µM*,-19%,-8%,?,0%
Cc1cccc(NC(=O)Nc2ccc(S(N)(=O)=O)cc2)c1,14%,?,.,11%,?,2%
O=C(Nc1ccc(N2CCN(C(=O)c3cccs3)CC2)cc1)c1ccc(F)cc1,-2%,18µM*,.,0%,1%,-22%
CCOc1ccc(-c2nnc(SCC(=O)NCCC(C)C)nc2-c2ccc(OCC)c(OC)c2)cc1OC,.,.,.,.,-4%,.
Cc1cc(C)c(C(=O)Nc2ccc(Br)c(C(F)(F)F)c2)c(C)c1,-1%,-7%,-39%,-5%,-4%,-10%
Cc1nn(-c2cc(C(F)(F)F)ccn2)c(=O)o1,-2%,-8%,.,-8%,3%,-3%
CN(CC(=O)Nc1ccc(F)cc1F)S(=O)(=O)c1cccc2nsnc12,.,.,-12%,.,-3%,.
C=CCNC(=O)N1CCc2nc(COc3ccccc3)c3c(c2C1)CO[C@@H](C)C3,.,.,-10%[9.22 µM],.,.,.
COC(=O)c1cc2nc(-c3ccccc3)cc(C)n2n1,-1%,-7%,.,-1%,0%,-2%
O=C(NCCCN1CCOCC1)c1ccc(-n2nc(C(F)(F)F)cc2-c2cccs2)cc1,-6%,15µM*,-20%,-13%,-1%,-35%
COc1ccc(Cn2c(/C=C/c3ccccc3)nc3ccccc32)cc1,2.5µM*,?,?,1.3µM*,0.85µM*,?
Cn1cccc1C(=O)N1CCC2(CC1)CCN(c1ccccc1)CC2,.,.,-26%,.,.,.
CCOc1ccc(CCNC(=O)CSCC(=O)Nc2ccc(OC)cc2)cc1OCC,0%,-13%,.,-8%,-1%,-2%
COc1cccc2cc(C(=O)CS(=O)(=O)c3ccc(C(C)(C)C)cc3)c(=O)oc12,-1%,16%,.,0%,-19%,0%
COc1ccccc1C(=O)NCc1nc2cccnc2n1Cc1ccc(F)cc1,.,.,.,.,-2%,.
